Shiga inhibitor = Shiga toxin inhibition. Vero cells, Shiga toxin protein synthesis inhibition reporter. inhibition, % at 38.7 µM. actives 9.2% (n = 290,000). AID 2315; in the data active = inhibition mostly above about 28%, no sharp cut-off; inactive = mostly below about 43%; note: 0% is about no effect
Sm TGR inh = inhibitors of Schistosoma mansoni thioredoxin glutathione reductase; Q962Y6; purified TGR, DTNB reduction, TNB absorbance 405 nm; Potency, µM (titrated, usually from 114 µM), for inactives: at the highest dose activity change, negative = inhibition, most hits filed as inhibitors; actives 3% (n = 360,000); AID 485364; active = well fitted inhibition curve with a large enough effect; inconclusive = small, poorly fitted or top-dose-only effect; inactive = no such curve, though single readings can be large or run the other way; note: potency is the fitted concentration of half-maximal effect; % is set by controls: 0 for no effect and ±100 for the full control effect; nearly all actives have a fitted effect of over 60% in size
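Kinetic colorimetric format: TGR-catalysed, NADPH-driven DTNB reduction monitored via TNB absorbance. Enzyme dispensed at 20 nM; compound exposure 15 min at room temperature before reaction start.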
FMDV inh = blocks foot and mouth disease virus; Potency, µM (series often up to 57.9 µM), without a hit: top-dose activity change, negative = inhibition, usual class: inhibitors; AID 1159524; FMDV antiviral cell-based qHTS; actives 1.2% (n = 410,000); calls by dose curve; tested in HEK293T cells; note: read-out not given here; potency is the fitted concentration of half-maximal effect; % is set by controls: 0 for no effect and ±100 for the full control effect; nearly all actives have a fitted effect of over 45% in size
Cycloheximide cs = counter-screen for Shiga toxin inhibitors: cycloheximide protein synthesis inhibition; cell reporter, cycloheximide protein synthesis inhibition counterscreen; actives 12% (n = 300,000); AID 2314; max response, %; in the data active = max response mostly above about 13%, no sharp cut-off; inactive = mostly below about 14%; note: read at 38.3 µM for the half of the compounds with a filed dose; 0% is about no effect
The depositor's hits bear a star; ? = inconclusive; / = no result given; [ ] = another dose, or the depositor's remark. Rows were chosen to be rich in hits. Some 12% of all compounds tested hit in one or more screens of this group.

SMILES	Shiga inhibitor	Sm TGR inh	FMDV inh	Cycloheximide cs
COc1ccccc1CNC(=O)CCn1c(=O)c2ccccc2n(CC(=O)Nc2cc(Cl)ccc2C)c1=O	/	0%	-24%	/
O=P(C1=C(N2CCOCC2)/C(=C\c2ccccc2)CC1)(N1CCOCC1)N1CCOCC1	14	45µM*	/	-4
FC(F)(F)c1cccc(NC(=S)Nc2cccc(NC(=S)Nc3cccc(C(F)(F)F)c3)n2)c1	44*	-18%	-21%	24*
CC(C)C(=O)Nc1cccc(S(=O)(=O)NC2=NCCC2)c1	/	/	-2%	/
CCOc1cc(/C=C2/C(=O)ON=C2C)ccc1OCc1ccccc1	-9	50µM*	-25%	5
C=CCCC(=O)Nc1ccc(Br)cn1	31	/	12%	28
COC(=O)c1c(C)nn(-c2ccc(F)cc2)c1-n1cccc1	/	-2%	5%	/
COc1ccc(OCc2nc3ccccc3n2C(C)C)cc1	14	0%	-21%	9
N#Cc1ccccc1-c1ccc2ncnc(NCc3cccs3)c2c1	/	/	-38%	/
Cc1cc(Cl)ccc1OC(C)C(=O)O (stereo not given)	-9	0%	-16%	-4
Cc1c(-c2ccccc2)[nH]n2c(=O)c3c(nc12)CCCC3	44*	-1%	20%	29*
CC(=O)Nc1ccc(OC(=O)c2cccs2)cc1	71*	6%	67%	34*
COc1ccc(/C=C2\SC(N3CCCCC3)=NC2=O)cc1OC	34	9%	20%	9
COc1ccc(-c2nc(NC(=O)C3=NN(c4cccc(C)c4)C(=O)CC3)sc2C)cc1	-5	-27%	-17%	17*
Cc1ccc(NC(=O)Nc2ccccc2)cc1[N+](=O)[O-]	146*	-1%	13%	52*
Cc1nnc(Nc2ccc(S(N)(=O)=O)cc2)c2ccccc12	/	11%	4%	-3
C/C(=N/NC(=O)CNC(=O)/C=C/c1ccco1)c1ccc(Cl)cc1	-12	8.9µM*	11%	-1
CCOc1ccc(/C(C)=N/N2C(=O)C(CC(=O)Nc3ccc(OC)cc3[N+](=O)[O-])SC2=Nc2cccc(C)c2C)cc1 (stereo not given)	-9	18µM*	-14%	-1
O=C(NCc1ccc(Cl)cc1)c1n[nH]c([N+](=O)[O-])c1Cl	61*	/	0%	45*
Cc1ccc(CSCC(=O)Nc2ccccc2)cc1	26*	-6%	24%	32*
O=C(/C=C/c1c(Cl)nc2ccccn12)N1CCN(c2ccccc2F)CC1	-18	-1%	?	-1
NS(=O)(=O)c1cccc(NC(=O)CSc2ccccn2)c1	51	-10%	26%	28*
COc1ccc(C(=O)Nc2cccc(/C(C)=N\NC(=O)c3ccoc3C)c2)cc1OC	60*	-14%	-1%	45*
CC(C)CC(NC(N)=O)C(=O)NCc1ccc(Cl)cc1 (stereo not given)	-3	2%	-5%	14
Cn1c(N2CCN(c3ccccn3)CC2)nc2c1c(=O)n(Cc1ccc(Cl)cc1)c(=O)n2C	-6	-10%	20µM*	-1
SMILES	Shiga inhibitor	Sm TGR inh	FMDV inh	Cycloheximide cs
CCOc1ccc(-n2c(Cc3ccccc3)nnc2SCc2nc(-c3cccs3)no2)cc1	/	1%	0%	/
COCCn1c(=S)[nH]c2cc(C(=O)N3CCN(Cc4ccc5c(c4)OCO5)CC3)ccc2c1=O	-4	-11%	14µM*	1
COc1ccc(C(=O)NNC(=O)c2ccccn2)cc1	-23	1%	1.8µM*	-11
C=CCNc1ncnc2c1cnn2-c1ccc(Cl)cc1	52*	-15%	0%	33*
COc1ccccc1CC(=O)Nc1ccc(NC(=O)c2cccs2)cc1	-5	2%	-18%	-3
Cc1cccc(NC(=S)NNc2ncc(C(F)(F)F)cc2Cl)c1	-14	-4%	?	7
O=C(COC(=O)/C=C/c1ccco1)NCc1ccco1	2	?	3%	9
COc1ccccc1N/N=C1\COC(C)(C)CC1=O	137*	-6%	40%	34*
COc1cc(C=O)ccc1OCC(=O)Nc1ccc2c(c1)OCO2	44*	4%	4%	20*
CCCCn1cc(S(=O)(=O)c2ccc(OC)cc2)c(=O)c2cc(F)c(N3CCOCC3)cc21	/	-1%	-3%	/
COc1cccc(CNc2ccc(C)c(Cl)c2)c1	64*	-1%	31%	39*
O=C(Nc1cccc(O)c1)c1cc(-c2ccc3c(c2)OCO3)on1	-2	-3%	11µM*	3
COC(=O)c1ccc(N/N=C/c2cc([N+](=O)[O-])cc(OC)c2O)cc1	15	17%	16%	-2
O=C(Nc1ccncc1)Nc1ccc(F)cc1F	54*	3%	19%	27*

Source: PubChem BioAssay
